Compound activity deposited in PubChem BioAssay by several laboratories.
Shown are actives, neighbours in structure and some others; about 3.1% of the full set was active somewhere.
Beta cell apopt = blocks beta cell apoptosis; INS-1E cytokine-induced death, ATP luminescence, 48 h; percent of positive-control rescue, neutral wells zero; protection from apoptosis, % (no concentration beside the values); actives 0.8% (n = 300,000); AID 435005;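 active = Every replicate reaches about 75%, or at least half do and their mean reaches it too, limit read from the data; inconclusive = At least half of replicates reach the limit but their mean does not; inactive = Under half of replicates reach the limit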;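 also: 0% = cytokine-treated negative control wells and 100% = positive control rescue; higher means more ATP so stronger rescue from cytokine killing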
SKKanGAS inh = inhibitors of SKKanGAS S. pyogenes growth in kanamycin (SK-promoter or general growth effect); actives 1.3% (n = 300,000); BacTiter-Glo, 6 h; inhibition, % at 7.5 µM;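 active = mean replicate score, as percent of positive control median, at least 50; inconclusive = mean below 50 but one replicate at or above 50; inactive = mean and every replicate below 50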;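 also: strain carries kanamycin resistance gene driven by streptokinase promoter and grows in 40 µg/ml kanamycin; loss of luminescence reflects streptokinase promoter inhibition or plain growth inhibition; 0% = median of DMSO wells and 100% = positive control at its reference dose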
PP1 inh = counter-screen for PP5 inhibitors: inhibitors of human PP1-alpha; P62136; purified PP1alpha, OMFP fluorescence; inhibition, % at 6.7 µM; actives 0.9% (n = 320,000); AID 2235;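 active = inhibition above the mean inhibition of all tested compounds plus 3 SD, computed separately for each screening campaign, cut at about 15% in these data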
PP5 primary = blocks human protein phosphatase 5 activity; P53041; purified PP5c, OMFP substrate fluorescence; inhibition, % at 6.7 µM; actives 0.18% (n = 320,000); AID 1987;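 active = inhibition above the campaign's mean inhibition across all tested compounds plus 3 SD, cut at about 9.5% in these data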;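 also: 0% = DMSO only and 100% = 100 µM cantharidin control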
Target sequence (P53041 whole entry, looked up): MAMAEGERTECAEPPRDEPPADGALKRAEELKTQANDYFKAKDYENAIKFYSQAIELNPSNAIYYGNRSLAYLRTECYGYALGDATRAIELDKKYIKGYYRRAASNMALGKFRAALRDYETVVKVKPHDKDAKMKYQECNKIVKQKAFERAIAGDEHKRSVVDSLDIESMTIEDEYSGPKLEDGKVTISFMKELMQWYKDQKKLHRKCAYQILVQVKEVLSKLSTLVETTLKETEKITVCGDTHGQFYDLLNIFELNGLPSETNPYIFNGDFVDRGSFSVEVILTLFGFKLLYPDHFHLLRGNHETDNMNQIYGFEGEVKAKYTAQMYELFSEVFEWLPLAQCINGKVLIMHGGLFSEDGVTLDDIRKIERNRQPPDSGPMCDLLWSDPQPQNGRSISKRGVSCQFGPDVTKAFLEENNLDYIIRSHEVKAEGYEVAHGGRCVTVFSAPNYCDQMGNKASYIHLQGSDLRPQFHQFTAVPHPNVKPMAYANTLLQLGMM
CSC inhib = blocks cancer stem cells. cancer stem cell-like cells viability, luminescence. inhibition, % at 7.5 µM. actives 1.1% (n = 300,000); in the data active = inhibition above about 75%; inconclusive = no clear call, values can overlap the other calls; tested in HMLE shEcad cells
An asterisk follows results filed as active; u = inconclusive; x = not tested or not shown.

SMILES	Beta cell apopt	SKKanGAS inh	PP1 inh	PP5 primary	CSC inhib
CC(C)[C@H](NC(=O)C1CCN(S(=O)(=O)c2ccccc2)CC1)C(=O)NCc1ccncc1	-3	-11	-2	1	-17
COc1ccc(C(=O)NC(=S)NNC(=O)c2c(-c3ccccc3)noc2C)cc1OC	10	91*	-5	2	6
COc1ccc(Cl)cc1NC(=S)NCCSc1ccc(C)cc1	0	2	3	4	46
COc1ccccc1-n1c(SCC(=O)Nc2ccc(Br)cc2)nc(O)cc1=O	x	64*	3	1	-2
Fc1ccc2[nH]c3c(N4CCN(c5ccccc5)CC4)ncnc3c2c1	89*	27	3	4	4
CC(=O)Nc1ccc(Br)cc1C(=O)C(=O)O	x	-2	-1	2	-15
CC1CCN(c2ccc(C(=O)Nc3ccc4c(c3)OCO4)cc2[N+](=O)[O-])CC1	13	3	2	5	78*
CN(C)c1ccc(-c2nc3ccccc3c(=O)[nH]2)cc1	9	-8	5	2	19
CC(C)(C)c1ccc(C(=O)CC(=O)c2cc(Cl)ccc2O)cc1	28	91*	-1	2	3
CCN(CC)C(=O)CSc1nc2cc(S(=O)(=O)N3CCOCC3)ccc2n1CC	-6	-4	-4	0	x
O=c1c2ccccc2nnn1Cc1ccc2ccccc2c1	3	2	-1	1	0
Cc1nn(-c2ccccc2)c(C)c1/C=N/NC(=O)c1cc(-c2ccc(Br)s2)[nH]n1	31	51*	-4	1	76*
Cc1ccc(OCC(=O)NNC(=S)NC(=O)c2ccc(Br)o2)c(C)c1	2	93*	x	x	48
O=c1cc(O)c2sc3nc(-c4ccccc4)cc(C(F)(F)F)c3c2[nH]1	6	28	0	0	-11
COc1ccc(CCCC(=O)N/N=C/c2cccc(OC)c2O)cc1C	-1	75*	17*	0	113*
COc1ccc(-c2nc(NC(=O)c3cc(C(C)(C)C)nn3C)sc2C)cc1	85*	38	0	1	81*
C/C(=N\NC(=O)c1cc2ccccc2cc1O)c1ccc(C)o1	6	62*	4	-1	2
CCOC(=O)c1c(NC(=O)C[n+]2ccc(Cc3ccccc3)cc2)sc(C)c1C	78*	-4	6	3	-8
Cc1sc(N)nc1-c1c(C)n(C)c2ccccc12	0	-2	x	x	-7
Cc1cc(C)n2nc(C(=O)OCC(=O)NCc3ccc(Cl)cc3)nc2n1	-4	x	0	3	x
Cc1ccc(NC(=S)N=Nc2c(O)[nH]c3ccccc23)cc1	x	73*	-2	2	53
C/C(=N\NC(=O)COc1ccccc1-c1ccccc1)c1ccc(O)cc1O	81*	86*	-2	1	37
Cc1sc2nc(SCCN(C)C)n(-c3ccccc3)c(=O)c2c1-c1ccc(F)cc1	-1	-14	0	3	109*
Cc1ccccc1-c1nnc(NC(=O)CSc2nc3ccccc3s2)s1	0	2	17*	3	7
Cc1cc(C)c(S(=O)(=O)N2CCN(C(=O)N(C)C)CC2)c(C)c1	-3	1	-4	-2	-4
SMILES	Beta cell apopt	SKKanGAS inh	PP1 inh	PP5 primary	CSC inhib
CCOc1ccc2nc(NC(=O)CN3CCC(n4nnc5cc(C(F)(F)F)ccc54)CC3)sc2c1	4	52*	-1	4	-16
O=C(NNc1nc(-c2ccccc2)cs1)c1ccccc1	-6	34	3	0	-9
CC(=O)c1ccc(OC(=O)Cc2cccc3ccccc23)cc1	-4	-2	-1	2	13
OCC1(Cc2ccccc2)CCN(CCCC2CCCC2)CC1	6	-14	-5	-3	28
CCN1CCN(c2nc3c(C)cccn3c(=O)c2/C=C(\C#N)C(=O)NCCOC)CC1	-12	-1	-1	3	-3
CC(C)(C)n1[nH]c2c3c(ccc2c1=O)C(=O)c1ccccc1C3=O	86*	26	-6	2	48
Oc1ccc(-c2n[nH]c(C(F)(F)F)c2-c2ccccc2)c(O)c1	105*	-4	1	6	-15
Cc1c(C(=O)Nc2ccccn2)sc2nc3n(c(=O)c12)CCC3	4	35	-1	1	-12
Cc1ccc(NC(=O)c2ccccc2N(C)S(=O)(=O)c2ccccc2)c(C)c1	1	3	9	-7	1
O=C(CCN1C(=O)C2CC=CCC2C1=O)Nc1cccc(Cl)c1 (stereo not given)	-2	-1	4	0	-13
Cc1cnn(-c2nc(-c3ccccc3)cc(-c3ccccc3)n2)c1	x	76*	x	x	x
Cc1cc(C)c(C)c(S(=O)(=O)N2CCN(c3ccccn3)CC2)c1C	-16	7	-6	2	-11
Oc1ccc(/C=N/Nc2ccc3ccccc3c2)c(O)c1	4	52*	1	0	6
CCOc1cc(/C=N/NC(N)=O)ccc1OC(=O)c1ccc(C)cc1	0	-7	0	5	-11
CCN(CC(=O)NCC(=O)Nc1ccc(Br)cc1C)Cc1ccccc1	2	-5	2	3	-3
O=C1CCC/C(=N/NC(=O)c2sc3ccccc3c2Cl)C1	2	12	-3	0	9
CC(=NCCCn1ccnc1)c1c(-c2ccccc2)[nH]n(-c2nc3ccccc3s2)c1=O	7	0	17*	4	-14
CCCCn1c(NS(=O)(=O)c2ccccc2)c(S(=O)(=O)c2ccc(C)cc2)c2nc3ccccc3nc21	86*	73*	5	9	37
COc1cccc(/C=N/NC(=O)c2ccc([N+](=O)[O-])cc2Cl)c1O	88*	13	-3	-2	-3
O=C(N/N=C/c1cc([N+](=O)[O-])cc(Br)c1O)C12CC3CCC(CC(C3)C1)C2	-2	51*	-2	0	45
CCc1nnc(NC(=O)c2ccc3ncsc3c2)s1	-8	3	-4	1	x
O=[N+]([O-])c1cccc(NC(=S)Nc2nc(-c3ccccc3Cl)cs2)c1	33	u	14	-1	86*
Cc1ccccc1-n1c(SCC(=O)Nc2ccccc2)nc2nc3c(cc2c1=O)CCCC3	2	10	8	1	-9
Cc1cccc(NS(=O)(=O)c2ccc(C(=O)NCC(c3ccco3)N3CCCCC3)cc2)c1C (stereo not given)	7	0	-1	2	7
CC(=O)Nc1ccc(NC(=O)[C@@H](NC(=O)c2ccccc2F)C(C)C)cc1	0	-3	2	1	1
CC1CCCC(C)N1CCCNC(=O)Cn1ncc2c3ccccc3n(C)c2c1=O (stereo not given)	-7	2	-6	-1	-16
CCCn1c(C(CO)Nc2nc(C)cs2)nc2ccccc21 (stereo not given)	-3	0	-4	1	-9
COc1cc(Nc2cccc[n+]2C)cc(OC)c1OC	-4	7	0	0	-14
COc1ccc(/C=N/NC(=O)c2cc(C(C)(C)C)[nH]n2)cc1COc1ccc(F)cc1F	4	61*	6	3	40
